Only some compounds are listed: those with a hit (about 3.5% of all), similar ones and a draw of the others.
Tau fluor counter: counter-screen for tau fibril formation inhibitors; tau K18 P301L Alexa594 fluorescence, heparin fibrillization; Potency, µM (series often up to 57.7 µM), for the others: at the highest dose activity change, negative = decrease; 0.93% of 280,000 active; AID 1463; note: nearly all actives have a fitted effect of over 55% in size
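Human tau K18 P301L (15 uM unlabeled, 0.24 uM Alexa 594-labeled) in 100 mM sodium acetate pH 7 with 20 uM heparin, 6 hr at 37 C. ThT 30 uM added, 1 hr ambient; Alexa 594 FP and total fluorescence read at 555/632 nm.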
TR SRC2 fluor cs: Texas Red fluorescence interference in TRb-SRC2 counter-screen; TRb/SRC2 Texas Red total fluorescence interference; Potency, µM (highest dose often 106 µM), for inactives: at the highest dose fluorescence change, negative = quenching; 0.29% of 280,000 active; AID 1479; active = well fitted curve in either direction with a large enough effect; inconclusive = small, poorly fitted or top-dose-only effect
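Human TRβ ligand-binding domain (0.6 uM) and Texas Red SRC2 peptide (20 nM) in Tris buffer with 1 uM T3 and 5% DMSO were incubated with pinned compound for 5 hr at ambient temperature. Total fluorescence was computed as S + 2P (555/632 nm).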
KDM4E inh: inhibitors of human JMJD2E histone demethylase. B2RXH2. JMJD2E catalytic domain, FDH-coupled NADH fluorescence (FDH is formaldehyde dehydrogenase). Potency, µM (series often up to 57.1 µM), for inactives: at the highest dose activity change, negative = inhibition, usual class: inhibitors. 1.6% of 230,000 active; active = well fitted inhibition curve with a large enough effect, not every such curve was filed as active; inconclusive = small, poorly fitted or top-dose-only effect, or another doubt; inactive = no such curve, though single readings can be large or run the other way;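 note: 0% = wells with enzyme and -100% = buffer wells without enzyme; nearly all actives have a fitted effect of over 50% in size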
TRb SRC2 PPI: disrupts binding of human TR beta to SRC2 | TRbeta-SRC2 peptide binding, fluorescence polarization; receptor liganded with 1 µM T3 | P10828 | AID 1469 | Potency, µM (doses to about 106 µM), inactives show at the top dose activity change, negative = inhibition, most hits filed as inhibitors | 0.065% of 280,000 active;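 note: plate controls were bound peptide for no effect and peptide without receptor for full effect; nearly all actives have a fitted effect of over 50% in size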
Target sequence (P10828 whole entry, looked up): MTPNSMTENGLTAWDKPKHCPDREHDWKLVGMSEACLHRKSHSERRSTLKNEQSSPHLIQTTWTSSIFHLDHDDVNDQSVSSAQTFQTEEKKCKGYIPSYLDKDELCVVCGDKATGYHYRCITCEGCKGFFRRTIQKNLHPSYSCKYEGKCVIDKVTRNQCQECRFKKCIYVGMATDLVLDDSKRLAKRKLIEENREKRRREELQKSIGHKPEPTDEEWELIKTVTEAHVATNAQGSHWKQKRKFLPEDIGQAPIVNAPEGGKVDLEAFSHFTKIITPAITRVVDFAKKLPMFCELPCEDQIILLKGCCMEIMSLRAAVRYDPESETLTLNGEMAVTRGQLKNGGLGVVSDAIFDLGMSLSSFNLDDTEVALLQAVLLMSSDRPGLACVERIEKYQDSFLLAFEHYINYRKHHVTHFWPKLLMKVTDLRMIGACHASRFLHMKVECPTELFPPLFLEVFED
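Each compound concentration gave % activity, normalized to unbound and bound Texas Red SRC2 controls, from polarization read after 5 hr ambient incubation with T3-loaded human TRb LBD.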
Tau fibril ThT: inhibitors of human tau fibril formation, thioflavin T binding; P10636; recombinant tau K18 P301L, heparin-induced fibrillization, ThT fluorescence; AID 1460; 2.1% of 270,000 active; Potency, µM (series often up to 57.4 µM), for the others: at the highest dose activity, negative = inhibition, usual class: inhibitors; note: nearly all actives have a fitted effect of over 55% in size
Target sequence (P10636 561-689 P618L limits assumed): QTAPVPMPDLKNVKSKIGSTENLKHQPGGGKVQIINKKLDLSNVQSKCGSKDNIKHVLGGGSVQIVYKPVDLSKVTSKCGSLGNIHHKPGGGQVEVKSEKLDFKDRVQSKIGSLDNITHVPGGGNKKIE
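ThT emission at 510 nm, taken 1 hr after adding 30 uM dye, quantifies aggregates formed when 20 uM heparin acts on human tau K18 P301L for 6 hr at 37 C.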
Tau fibril FP: inhibitors of human tau fibril formation. P10636. K18 P301L tau heparin fibrillization, Alexa594 FP, 6 h. Potency, µM (titrated, usually from 57.7 µM), for the others: at the top dose activity, negative = inhibition, most hits filed as inhibitors. 0.39% of 280,000 active. AID 1468; note: nearly all actives have a fitted effect of over 55% in size
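Steps: dispense K18 P301L tau (15 uM plus 0.24 uM Alexa 594 tracer, final) in pH 7 sodium acetate; add compound; add heparin (20 uM final); incubate 6 hr, 37 C; add ThT (30 uM final); after 1 hr ambient, read FP.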
The depositor's hits bear a star; ? = inconclusive; / = not tested or not shown; ! = a repeat was not active; [ ] = dose if it differs, or a comment. Unless noted, calls come from the whole dose curve; as a rule, active = well fitted curve in the direction sought with a large enough effect; inconclusive = small, poorly fitted or top-dose-only effect, or another doubt; inactive = no such curve, though single readings can be large; an effect the other way counts as inactive or inconclusive. Unless noted, % is set by controls: 0 for no effect and ±100 for the full control effect; potency is the fitted concentration of half-maximal effect.

SMILES | Tau fluor counter | TR SRC2 fluor cs | KDM4E inh | TRb SRC2 PPI | Tau fibril ThT | Tau fibril FP
COC(=O)N/N=C/c1ccccc1OCCOc1ccc(OC)cc1 | 0% | -1% | -9% | -6% | -12% | 8%
Cc1ccc(N=Nc2c(N)[nH]n3c(=O)cc(C)nc23)cc1 | -20% | -9% | -15% | -6% | 4µM* | ?
COCCCN=C(c1ccco1)n1c(=S)nc(-c2ccco2)n(CCCOC)c1=S | -24% | -3% | ? | -1% | 32µM* | ?
Cc1cc(/C=C2/SC(=S)N(c3ccc([N+](=O)[O-])cc3)C2=O)c(C)n1-c1cccnc1 | -24% | -1% | -28% | 6% | ? | 2%
O=C(CN1C(=O)c2ccccc2S1(=O)=O)c1ccc(O)c(O)c1 | 5% | 1% | 14µM* | 1% | / | 6%
O=C(Cn1nnc(-c2ccccc2)n1)N/N=C/c1cccc([N+](=O)[O-])c1O | -2% | 1% | ? | 6% | 10µM* | 11%
O=C(N/N=C/c1nn(-c2ccccc2)cc1-c1ccccc1)c1ccncc1 | ? | -1% | ? | 7% | -17% | ?
Cc1ccc(-n2ccnc(NCc3cccs3)c2=O)cc1C | -30% | -1% | / | 7% | ? | -6%
COc1ccc(/C=C/C(=O)c2c(O)cc(C)oc2=O)c(OC)c1 | -6% | 12% | -15% | 5% | -17% | 3%
C=CCSc1nnc2n(-c3ccccc3OC)c(=O)c3c4c(sc3n12)CCC4 | -6% | 1% | -25% | ? | -8% | 0%
CC(=O)OCC1=C(C(=O)O)N2C(=O)C(NC(=O)Cc3cccs3)C2SC1 (configuration not stated) | -30% | 0% | ? | 2% | 20µM* | ?
Cc1ccccc1N(CC(=O)NCCSCc1ccco1)S(C)(=O)=O | -6% | 0% | -9% | -1% | -16% | -9%
CC(=O)c1ccc(N/N=C(/C(N)=O)C2=NC(C)(C)Cc3ccccc32)cc1 | -26% | -1% | -5% | 2% | ? | 5%
CN(C)c1nc(=NCc2ccco2)ss1 | -13% | -4% | 3% | -5% | 8.9µM* | 14µM*
CCN1/C(=C/C=C/c2oc3ccc(-c4ccccc4)cc3[n+]2CC)Oc2ccc(-c3ccccc3)cc21 | 4µM*[fluorescent] | -2% | 7.9µM* | 6% | ? | ?
O=C(Nc1nc(-c2ccc(Cl)s2)cs1)c1cccs1 | 28µM*[quencher] | -2% | ? | -8% | ? | ?
O=C(CNc1ccc2ccccc2c1)N/N=C/c1ccc(OC(=O)/C=C/c2ccco2)cc1 | 7.1µM*[quencher] | 2% | 2% | 8% | 5µM* | -13%
COc1ccc(NC(=O)CCCn2c(=O)c3cccn3c3ccccc32)c(OC)c1 | -15% | -2% | / | 4% | ? | -8%
COc1ccc(-c2csc(Nc3ccc(C)cn3)n2)cc1OC | ? | -3% | -28% | 3% | 13µM* | 11%
COc1cccc(=O)c2c(C)n(C)c(C)c12 | -7% | -1% | -21% | -9% | ? | 0%
COCc1cc(C)nc(SCC(=O)c2ccc(O)c(O)c2)c1C#N | ? | -1% | 28µM* | 5% | ? | 2%
COc1ccc(NC(=O)c2c(NCc3ccc(OC)c(OC)c3OC)sc3c2CCC3)c(OC)c1 | ? | 2% | / | 0% | 14µM* | -3%
CCOC(=O)N1CCN(CC(O)COCc2cc(OC)c(OC)c(OC)c2)CC1 (configuration not stated) | 9% | -5% | 3% | 6% | 4% | -2%
COc1ccc(CCNC(=O)c2ccc(Cn3c(=O)c4ccccc4n(Cc4cccc(Cl)c4)c3=O)cc2)cc1OC | -21% | -6% | / | 9% | -6% | -13%
Cn1ccc2cc3c(cc21)CCN3C(=O)Nc1cccnc1 | ? | 0% | 35µM*! | 8% | ? | 4%
SMILES | Tau fluor counter | TR SRC2 fluor cs | KDM4E inh | TRb SRC2 PPI | Tau fibril ThT | Tau fibril FP
COc1ccccc1-n1c(SCC(=O)Nc2cc(C)on2)nc2c(c1=O)SCC2 | 5% | -3% | -8% | 3% | 1% | 0%
Cc1cc(C)c(CSc2ncc(-c3ccc([N+](=O)[O-])cc3)[nH]2)c(C)c1 | 6.3µM*[quencher] | 2% | -2% | -1% | 5µM* | -10%
c1cc2cn[nH]c2cc1NC1CCCCCC1 | ? | -2% | ? | -16% | 28µM* | ?
Cn1c(=O)c2c(nc(NCCO)n2C)n(C)c1=O | 4% | -6% | 6% | 1% | 3% | 5%
Cc1ccccc1-n1c(SCC(=O)N(C)C2CCS(=O)(=O)C2)nc2ccccc2c1=O (configuration not stated) | 9% | -2% | -8% | 6% | 7% | -5%
CC(=O)CSc1nnc2cc(C)c3cc(C)cc(C)c3n12 | -6% | 25µM*[quencher] | / | -14% | -12% | -4%
COc1ccc2c(=O)c3c(=O)n(Cc4ccco4)c(-c4ccco4)nc3oc2c1 | ? | -17% | ? | 3% | 28µM* | -3%
COc1ccc(C2=CSC3=NNC4(CCCCC4)NN23)cc1 | -26% | -3% | ? | 1% | 22µM* | 0%
O=C(N/N=C/c1cc2c(cc1[N+](=O)[O-])OCO2)c1cccnc1 | / | -4% | -27% | -3% | / | /
CCOc1ccc2c(c1)C(C)=CC(C)(C)N2 | -18% | -7%[201 µM] | ? | -20%[201 µM] | -15% | -12%
CCn1c(NC(=O)c2ccc(C)cc2)c2ccccc2nc1=O | -3% | 0% | 5% | 1% | -5% | 3%
Cc1ccc(N=C2NC(=O)/C(=C/c3cccn3C)S2)cc1 | ? | -2% | 3% | 4% | 6.3µM* | 3%
COc1cc(/C=N/Nc2nc3ccccc3s2)cc([N+](=O)[O-])c1O | 14µM*[quencher] | -24% | -3% | -8% | 1.8µM* | -10%
COc1ccccc1NS(=O)(=O)c1cc(NC(=O)c2ccc3ccccc3n2)ccc1Cl | -24% | -2%[53 µM] | -12% | -7%[53 µM] | 15% | ?
COc1ccc(OC)c(C(=O)CN2C(=O)N(c3cc(C)cc(C)c3)S(=O)(=O)c3ccccc32)c1 | -26% | 0% | / | 4% | -9% | ?
COc1ccc(Nc2cc(C(=O)NCCCN3CCN(c4ccccc4F)CC3)c3ccccc3n2)c(OC)c1 | 7.1µM*[quencher] | -1% | / | 1% | ? | 5%
CC(C)(C)c1nn(-c2ccccc2)c2[nH]c(=O)c(CNc3ccc4c(c3)OCCO4)cc12 | ? | -1% | 0% | 3% | ? | 8%
CCn1c2ccc(OC)cc2c2nc3ccccc3nc21 | -6% | -2% | 10% | 5% | 5% | -10%
O=C(Nc1ccc(N2CCCC2)c(Cl)c1)c1ccc([N+](=O)[O-])o1 | 14µM*[quencher] | -3% | -8% | -9% | 8.9µM* | -3%
O=C(N/N=C/c1cn(CC(=O)N2CCOCC2)c2ccccc12)c1cccnc1 | -10% | 1% | -10% | 4% | -12% | -2%
On1onc2c3cc(-c4ccccc4)nc3ccc21 | 13µM*[quencher] | -11% | 3% | 8% | 4µM* | ?
